# Among all 360,000 compounds or so, about 3,600 (1%) were called active. The list comes from a sample in which actives are over-represented; it also holds similar structures and randomly drawn compounds. A number with no mark means an inactive call.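 The calls were made as follows: active = compounds whose plate-normalised and pattern-corrected inhibition of the luciferase reporter signal at the single screening dose is 50% or more; inactive = the rest.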
# Experiment: TROY pathway blockers in reporter cells – Q293 LMP1-TROYcd cells, NF-kB luciferase, uHTS, primary screen (AID 1347056)
# Conditions: 4 h, at 10 µM, stronger effect = higher value
row,SMILES,inhibition
1,COC(=O)c1cc2c(ccn2C)n1C,0.05%
2,CC(C)CCC(C)NC(=O)c1ccc2nccnc2c1 (stereo not drawn),-39.8%
3,CCn1c(C(C)NC(=O)c2ccc(C)cc2)n[nH]c1=S (stereo not drawn),21.8%
4,NC(=NC(=O)c1ccccc1)N1CCOCC1,-4.29%
5,COc1ccc(Br)cc1/C=N/Nc1ccc(S(=O)(=O)Nc2ccccc2C(=O)O)cc1[N+](=O)[O-],58% (active)
6,OC[C@@H]1CN(Cc2ccc(-c3ccccc3)cc2)C[C@H](n2cnc3c(NC4CCCC4)ncnc32)O1,52.3% (active)
7,Cc1noc(C)c1COC(=O)COc1ccc(-c2ccccc2)cc1,4.68%
8,COCCCn1c(-c2cccs2)nc2nc3ccccc3nc21,1.22%
9,O=C(C1CCN(c2nnc(-n3cccc3)s2)CC1)N1CCc2ccccc2C1,22.4%
10,Cc1ccc(NC(=S)N(CCCN2CCCC2)Cc2cccn2Cc2ccc(Cl)cc2)cc1,-45.1%
11,O=C(Nc1ccc(-n2ccnc2P(=O)(O)c2ccccc2)cc1)c1ccccc1Br,-20.5%
12,COc1ccc(Cc2nnc(SCC(=O)Nc3ccc(C)c(C)c3)o2)cc1OC,8.78%
13,CC(C)COC(=O)C1C2C=CC3(CN(C(C)c4ccc(Br)cc4)C(=O)C13)O2 (stereo not drawn),-13.1%
14,CCN1CCN(C(=O)C2(NC(=O)Nc3cccc(F)c3)CCCCC2)CC1,7.69%
15,Cc1ccc(C(=O)OC(C)CN2CCOCC2)cc1 (stereo not drawn),-24.8%
16,C=CCC[C@@H](Cc1ccc(F)cc1)C(=O)O[C@H](CNC(=O)[C@H](CC=C)CC(=O)N(CCO)Cc1ccccc1)c1ccccc1,46.6%
17,COc1ccc(-c2cc3c(c4c2ccn4C)C2CCC3C2)cn1 (stereo not drawn),8.35%
18,O=C(O)C1C2C=CC(C2)C1C(=O)N1CCN(CCO)CC1 (stereo not drawn),-8.15%
19,O=C1CSC(=S)N1c1ccc(O)cc1,50.1% (active)
20,O=C(CNC(=O)C(c1ccccc1)c1ccccc1)N/N=C\c1ccc2c(c1)OCO2,-30.7%

row,SMILES,inhibition
1,COc1ccc(NC(=O)C2C3CCC(O3)C2C(=O)O)cc1OC (stereo not drawn),8.24%
2,Cc1[nH]c(=O)c(C(=O)/C=C/c2ccccc2)c2c1CCCC2,52% (active)
3,CC1(C)CC(N2CCN(C(c3ccccc3)c3ccccc3)CC2)=CC(=[N+]2CCCCC2)C1,58.6% (active)
4,Cc1ccc(S(=O)(=O)N2CCCCC2)cc1NC(=O)CCNC(=O)c1ccccc1,-24.1%
5,COC(=O)CNS(=O)(=O)c1ccc(Cc2ccc(S(=O)(=O)NCC(=O)OC)cc2)cc1,13.7%
6,COc1ccc(NC(=S)SC)cc1OC,55.6% (active)
7,Nc1nc(Br)c2ccccc2c1-c1ccc(F)cc1,14.8%
8,CC(C)(C)c1nc2ccccc2c(=O)n1N1C(=O)c2ccccc2C1=O,12.4%
9,COc1ccc(-c2nn(-c3ccccc3)cc2/C=C2/SC(=S)N(CCCC(=O)O)C2=O)c(C)c1,58% (active)
10,O=C(Cc1ccccc1)N1CCN(S(=O)(=O)c2ccc([N+](=O)[O-])cc2)CC1,-0.47%
11,Clc1cccc(N=C2NN=C(c3ccc4c(c3)OCCO4)CS2)c1,66.2% (active)
12,OCCNCCOc1ccc(Cl)c(Cl)c1,10.3%
13,c1ccc2c(C[n+]3csc4ccccc43)cccc2c1,13.4%
14,O=C(CN1C(=O)/C(=C/c2ccccc2F)Sc2ccccc21)NCc1cccnc1,44.7%
15,CCCNC(=O)c1cc(C2CCCCN2S(=O)(=O)c2ccc(C#N)cc2)on1 (stereo not drawn),-10.6%
16,CCNS(=O)(=O)c1ccc(CCC(=O)N2CCN(c3cc(Cl)ccc3C)CC2)cc1,26.1%
17,CCC1Oc2ccccc2N(CC(=O)NCCCN2CCN(CC)CC2)C1=O (stereo not drawn),1.63%
18,CCC1Nc2ncnc(N3CCN(c4ccccc4)CC3)c2N(Cc2ccc(Cl)cc2)C1=O (stereo not drawn),18.3%
19,Cc1ccc(Cc2c(-c3ccc(Cl)cc3)nc3c4ccccc4ccn23)cc1,4.34%
20,Cc1cccc(-c2nnc(SCC(=O)O)n2Cc2ccccc2)c1,-6.32%

row,SMILES,inhibition
1,O=c1c2c(nc3cc(-c4cccc(Cl)c4)[nH]n13)CCCC2,59.5% (active)
2,Cc1ccc(S(=O)(=O)N(C)CC(=O)OCC(=O)Nc2ccccc2)cc1,-10.3%
3,COC(=O)[C@@]1(Sc2ccc(C)cc2)CC(=O)N(c2cccc(SC)c2)[C@@H]1c1ccccc1,-0.08%
4,COc1ccc(C2C(C#N)=C(N)Oc3cc(N)ccc32)cc1OC (stereo not drawn),-32.5%
5,S=C(NCc1ccco1)Nc1ccc2c(c1)OCCO2,8.28%
6,CC[C@H]1CN2CCc3cc(OC)c(OC)cc3[C@@H]2C[C@@H]1C[C@H]1NCCc2cc(OC)c(OC)cc21,86% (active)
7,O=C1COc2ccc(C(=O)CSc3ccc(Br)cc3)cc2N1,6.67%
8,NC(=O)C1CCN(C(=O)COc2ccc3c4c(c(=O)oc3c2)CCC4)CC1,-10.9%
9,COc1ccccc1NC(=S)N1CCN(C(c2ccccc2)c2ccccc2)CC1,16.1%
10,Cc1cccc(NC(=O)Cn2cc(C(=O)c3ccco3)c3ccccc32)c1,8.41%
11,CCOc1ccc(NC(=O)CCS(=O)(=O)c2ccc3c(c2)CCCN3C(=O)CC)cc1,21.6%
12,CC(=O)c1c(C)[nH]c(C(=O)COC(=O)CCOc2ccc(C)cc2)c1C,17.8%
13,CC(=O)Nc1c2c(nn1-c1cccc(C)c1)CSC2,-5.25%
14,OCCCNc1nccc(-c2cc(Nc3cccc(Cl)c3)ncn2)n1,54.1% (active)
15,COc1ccc(C(=O)Nc2c(N)nc(SCC(=O)Nc3ccc(C(C)=O)cc3)[nH]c2=O)cc1,-11%
16,Cc1cc(C(=O)COC(=O)C2CC2)c(C)n1-c1ccc(F)cc1,90.5% (active)
17,COCCNc1ncnc2c1ncn2[C@H]1CN(Cc2ccc(OC)cc2)C[C@@H](CO)O1,-16.1%
18,O=C(O)c1ccc(Cn2cnc3c(=S)nc[nH]c32)cc1,12.2%

# Source: PubChem BioAssay AID1347056 (Sanford-Burnham Center for Chemical Genomics, 2019)
